Source: ChEMBL document CHEMBL1961873, “Compounds: GSK PKIS; Assays: Nanosyn kinase panel” (2012)

Experiments:
[1] = target: MAP/microtubule affinity-regulating kinase 3 (Homo sapiens) (UniProt P27448); details: at 1 µM;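 also: reported values are averaged percent inhibition of MARK3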
[2] = target: T1, MAP/microtubule affinity-regulating kinase 4 (Homo sapiens) (UniProt Q96L34); details: at 0.1 µM
T1 sequence (whole entry): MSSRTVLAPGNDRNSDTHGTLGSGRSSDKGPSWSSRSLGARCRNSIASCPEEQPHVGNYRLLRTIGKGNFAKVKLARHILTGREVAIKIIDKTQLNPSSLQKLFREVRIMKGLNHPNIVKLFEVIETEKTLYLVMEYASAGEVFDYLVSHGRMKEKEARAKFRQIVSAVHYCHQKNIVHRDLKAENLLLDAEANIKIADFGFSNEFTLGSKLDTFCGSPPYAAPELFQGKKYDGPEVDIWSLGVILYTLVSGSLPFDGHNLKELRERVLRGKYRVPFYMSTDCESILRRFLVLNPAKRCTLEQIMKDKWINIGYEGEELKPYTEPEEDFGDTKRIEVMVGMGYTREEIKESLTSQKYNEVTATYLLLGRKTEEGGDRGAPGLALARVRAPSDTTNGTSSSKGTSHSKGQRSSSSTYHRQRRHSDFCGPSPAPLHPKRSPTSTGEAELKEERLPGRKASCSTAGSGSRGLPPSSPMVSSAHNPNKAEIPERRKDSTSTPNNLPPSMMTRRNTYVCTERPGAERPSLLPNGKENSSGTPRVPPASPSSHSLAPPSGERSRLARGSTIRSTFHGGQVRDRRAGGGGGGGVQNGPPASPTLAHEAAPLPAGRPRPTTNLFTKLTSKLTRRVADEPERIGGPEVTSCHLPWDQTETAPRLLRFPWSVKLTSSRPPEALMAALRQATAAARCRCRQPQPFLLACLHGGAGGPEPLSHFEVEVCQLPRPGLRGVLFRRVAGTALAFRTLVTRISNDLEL

[3] = target: T1, MAP/microtubule affinity-regulating kinase 4 (Homo sapiens); details: at 1 µM
[4] = target: Maternal embryonic leucine zipper kinase (Homo sapiens) (UniProt Q14680); details: at 0.1 µM
[5] = target: Maternal embryonic leucine zipper kinase (Homo sapiens) (UniProt Q14680); details: at 1 µM
[6] = target: MAP kinase-interacting serine/threonine-protein kinase 1 (Homo sapiens) (UniProt Q9BUB5); details: at 0.1 µM
[7] = target: MAP kinase-interacting serine/threonine-protein kinase 1 (Homo sapiens) (UniProt Q9BUB5); details: at 1 µM
[8] = target: MAP kinase-interacting serine/threonine-protein kinase 2 (Homo sapiens) (UniProt Q9HBH9); details: at 0.1 µM
[9] = target: MAP kinase-interacting serine/threonine-protein kinase 2 (Homo sapiens) (UniProt Q9HBH9); details: at 1 µM
[10] = target: Serine/threonine-protein kinase MARK2 (Homo sapiens) (UniProt Q7KZI7); details: at 0.1 µM
[11] = target: Serine/threonine-protein kinase MARK2 (Homo sapiens) (UniProt Q7KZI7); details: at 1 µM
[12] = target: PAS domain-containing serine/threonine-protein kinase (Homo sapiens) (UniProt Q96RG2); details: at 0.1 µM
[13] = target: PAS domain-containing serine/threonine-protein kinase (Homo sapiens) (UniProt Q96RG2); details: at 1 µM
[14] = target: Phosphorylase b kinase gamma catalytic chain, skeletal muscle/heart isoform (Homo sapiens) (UniProt Q16816); details: at 0.1 µM
[15] = target: Phosphorylase b kinase gamma catalytic chain, skeletal muscle/heart isoform (Homo sapiens) (UniProt Q16816); details: at 1 µM
[16] = target: T2, Phosphorylase b kinase gamma catalytic chain, liver/testis isoform (Homo sapiens) (UniProt P15735); details: at 0.1 µM
T2 sequence (whole entry): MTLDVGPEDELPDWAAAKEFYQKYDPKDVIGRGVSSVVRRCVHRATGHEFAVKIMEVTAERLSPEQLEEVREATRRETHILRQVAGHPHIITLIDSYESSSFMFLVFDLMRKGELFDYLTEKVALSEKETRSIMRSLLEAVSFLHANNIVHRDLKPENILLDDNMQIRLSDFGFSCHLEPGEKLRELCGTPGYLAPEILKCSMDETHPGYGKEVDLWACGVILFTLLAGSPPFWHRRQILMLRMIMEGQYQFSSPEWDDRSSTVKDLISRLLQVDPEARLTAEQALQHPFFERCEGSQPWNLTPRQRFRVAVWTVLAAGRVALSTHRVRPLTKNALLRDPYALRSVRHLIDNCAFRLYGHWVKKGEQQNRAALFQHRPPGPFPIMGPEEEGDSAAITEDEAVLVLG

[17] = target: T2, Phosphorylase b kinase gamma catalytic chain, liver/testis isoform (Homo sapiens); details: at 1 µM
[18] = target: Serine/threonine-protein kinase pim-1 (Homo sapiens) (UniProt P11309); details: at 0.1 µM
[19] = target: Serine/threonine-protein kinase pim-1 (Homo sapiens) (UniProt P11309); details: at 1 µM
[20] = target: Serine/threonine-protein kinase pim-2 (Homo sapiens) (UniProt Q9P1W9); details: at 0.1 µM;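 also: reported value is the mean percent inhibition of PIM2, measured in the GSK PKIS kinase inhibitor set screen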
Chain of Serine/threonine-protein kinase pim-2 (Homo sapiens) (Q9P1W9 whole entry, looked up): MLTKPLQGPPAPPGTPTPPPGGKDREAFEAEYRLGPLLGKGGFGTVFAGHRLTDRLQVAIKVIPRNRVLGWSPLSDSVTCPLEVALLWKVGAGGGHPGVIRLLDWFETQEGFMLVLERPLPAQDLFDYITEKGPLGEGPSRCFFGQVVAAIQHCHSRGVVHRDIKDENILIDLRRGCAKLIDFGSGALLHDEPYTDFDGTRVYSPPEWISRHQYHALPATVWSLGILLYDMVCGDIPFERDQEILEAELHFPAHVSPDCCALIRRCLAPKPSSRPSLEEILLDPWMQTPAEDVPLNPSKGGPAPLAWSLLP

Chain of MAP kinase-interacting serine/threonine-protein kinase 1 (Homo sapiens) (Q9BUB5 whole entry, looked up): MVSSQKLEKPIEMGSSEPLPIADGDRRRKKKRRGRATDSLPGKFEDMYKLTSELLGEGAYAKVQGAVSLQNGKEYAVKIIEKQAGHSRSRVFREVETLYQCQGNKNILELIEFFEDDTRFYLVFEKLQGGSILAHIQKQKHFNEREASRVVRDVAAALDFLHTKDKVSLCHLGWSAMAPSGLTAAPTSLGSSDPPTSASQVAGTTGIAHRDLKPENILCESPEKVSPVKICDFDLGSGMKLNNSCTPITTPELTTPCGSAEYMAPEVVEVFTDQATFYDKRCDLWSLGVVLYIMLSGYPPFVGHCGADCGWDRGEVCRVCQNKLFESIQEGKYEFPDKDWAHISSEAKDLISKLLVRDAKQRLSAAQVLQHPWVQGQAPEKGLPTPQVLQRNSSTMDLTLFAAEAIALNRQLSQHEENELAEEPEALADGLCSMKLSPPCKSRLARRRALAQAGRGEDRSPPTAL
Chain of Serine/threonine-protein kinase MARK2 (Homo sapiens) (Q7KZI7 whole entry, the tested form may be a part): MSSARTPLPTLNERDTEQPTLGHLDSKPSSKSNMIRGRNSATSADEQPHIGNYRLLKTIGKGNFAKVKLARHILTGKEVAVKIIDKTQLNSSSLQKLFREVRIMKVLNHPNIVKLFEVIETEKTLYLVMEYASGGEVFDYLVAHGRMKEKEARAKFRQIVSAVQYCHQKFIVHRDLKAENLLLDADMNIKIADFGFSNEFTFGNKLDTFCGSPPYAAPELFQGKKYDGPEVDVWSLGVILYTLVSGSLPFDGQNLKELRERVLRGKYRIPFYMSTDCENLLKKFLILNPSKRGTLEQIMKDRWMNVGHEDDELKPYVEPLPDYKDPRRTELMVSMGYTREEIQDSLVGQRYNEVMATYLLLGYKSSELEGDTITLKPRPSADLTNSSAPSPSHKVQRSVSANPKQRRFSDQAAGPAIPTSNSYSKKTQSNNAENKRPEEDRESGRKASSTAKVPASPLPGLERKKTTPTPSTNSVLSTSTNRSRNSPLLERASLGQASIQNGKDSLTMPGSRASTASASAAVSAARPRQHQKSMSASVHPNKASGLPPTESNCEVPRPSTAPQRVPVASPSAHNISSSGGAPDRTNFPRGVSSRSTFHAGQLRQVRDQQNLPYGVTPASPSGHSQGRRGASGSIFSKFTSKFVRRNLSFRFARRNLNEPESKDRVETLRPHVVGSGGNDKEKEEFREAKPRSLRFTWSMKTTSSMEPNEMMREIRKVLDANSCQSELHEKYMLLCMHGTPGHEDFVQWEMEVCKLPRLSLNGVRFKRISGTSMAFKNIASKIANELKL
Chain of Maternal embryonic leucine zipper kinase (Homo sapiens) (Q14680 whole entry, looked up): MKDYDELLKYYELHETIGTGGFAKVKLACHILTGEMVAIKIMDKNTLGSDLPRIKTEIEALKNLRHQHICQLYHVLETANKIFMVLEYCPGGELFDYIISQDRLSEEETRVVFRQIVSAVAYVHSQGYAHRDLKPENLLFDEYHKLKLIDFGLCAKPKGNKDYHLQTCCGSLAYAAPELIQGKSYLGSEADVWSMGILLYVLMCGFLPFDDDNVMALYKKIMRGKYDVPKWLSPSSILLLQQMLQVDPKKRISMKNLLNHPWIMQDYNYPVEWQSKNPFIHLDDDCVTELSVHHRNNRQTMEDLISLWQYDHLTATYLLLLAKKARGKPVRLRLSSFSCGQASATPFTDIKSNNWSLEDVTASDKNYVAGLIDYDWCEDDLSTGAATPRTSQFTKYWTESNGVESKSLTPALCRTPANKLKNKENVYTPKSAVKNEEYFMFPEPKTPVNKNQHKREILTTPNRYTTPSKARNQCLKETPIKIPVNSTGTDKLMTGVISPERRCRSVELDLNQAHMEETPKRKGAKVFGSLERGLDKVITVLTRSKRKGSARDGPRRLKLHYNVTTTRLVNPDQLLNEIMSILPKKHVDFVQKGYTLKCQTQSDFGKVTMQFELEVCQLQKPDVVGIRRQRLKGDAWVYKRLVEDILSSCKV
Chain of Phosphorylase b kinase gamma catalytic chain, skeletal muscle/heart isoform (Homo sapiens) (Q16816 whole entry, looked up, canonical isoform): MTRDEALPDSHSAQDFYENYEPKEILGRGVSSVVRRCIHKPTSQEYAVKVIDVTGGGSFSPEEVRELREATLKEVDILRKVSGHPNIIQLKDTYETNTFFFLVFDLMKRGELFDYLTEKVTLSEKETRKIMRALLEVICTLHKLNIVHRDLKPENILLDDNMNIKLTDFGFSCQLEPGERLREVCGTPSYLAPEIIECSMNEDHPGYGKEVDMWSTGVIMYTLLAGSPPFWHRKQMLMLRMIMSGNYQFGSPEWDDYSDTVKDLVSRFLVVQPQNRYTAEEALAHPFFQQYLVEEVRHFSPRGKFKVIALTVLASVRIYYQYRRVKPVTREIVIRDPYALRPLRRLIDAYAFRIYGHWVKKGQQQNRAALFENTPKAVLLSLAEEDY
Chain of MAP/microtubule affinity-regulating kinase 3 (Homo sapiens) (P27448 whole entry, looked up): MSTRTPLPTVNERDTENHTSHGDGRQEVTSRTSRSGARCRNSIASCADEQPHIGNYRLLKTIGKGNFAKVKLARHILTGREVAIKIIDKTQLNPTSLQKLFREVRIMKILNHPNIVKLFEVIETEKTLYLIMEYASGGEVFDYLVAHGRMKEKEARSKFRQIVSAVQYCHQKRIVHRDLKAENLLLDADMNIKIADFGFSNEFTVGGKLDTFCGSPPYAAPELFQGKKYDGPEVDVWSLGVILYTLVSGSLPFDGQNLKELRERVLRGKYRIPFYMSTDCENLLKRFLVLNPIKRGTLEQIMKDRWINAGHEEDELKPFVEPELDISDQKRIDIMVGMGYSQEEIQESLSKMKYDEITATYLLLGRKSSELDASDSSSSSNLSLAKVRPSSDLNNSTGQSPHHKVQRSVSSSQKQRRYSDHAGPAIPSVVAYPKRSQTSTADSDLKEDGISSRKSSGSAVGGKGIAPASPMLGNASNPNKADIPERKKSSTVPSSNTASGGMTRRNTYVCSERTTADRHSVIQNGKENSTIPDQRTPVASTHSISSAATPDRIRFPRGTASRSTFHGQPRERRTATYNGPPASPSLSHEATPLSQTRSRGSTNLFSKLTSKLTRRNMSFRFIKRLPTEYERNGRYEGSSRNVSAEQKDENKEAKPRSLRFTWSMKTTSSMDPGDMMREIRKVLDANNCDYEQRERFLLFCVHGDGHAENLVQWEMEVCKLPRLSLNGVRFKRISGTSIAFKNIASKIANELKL
Chain of Serine/threonine-protein kinase pim-1 (Homo sapiens) (P11309 whole entry, looked up): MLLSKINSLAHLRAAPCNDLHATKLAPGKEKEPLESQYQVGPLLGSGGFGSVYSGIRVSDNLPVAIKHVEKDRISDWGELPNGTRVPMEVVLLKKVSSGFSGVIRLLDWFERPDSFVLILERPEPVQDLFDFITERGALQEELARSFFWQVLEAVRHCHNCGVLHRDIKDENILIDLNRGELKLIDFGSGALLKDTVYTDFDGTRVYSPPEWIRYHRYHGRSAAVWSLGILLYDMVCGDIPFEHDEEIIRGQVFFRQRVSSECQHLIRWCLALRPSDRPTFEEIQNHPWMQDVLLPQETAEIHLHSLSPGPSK
Chain of MAP kinase-interacting serine/threonine-protein kinase 2 (Homo sapiens) (Q9HBH9 whole entry, looked up): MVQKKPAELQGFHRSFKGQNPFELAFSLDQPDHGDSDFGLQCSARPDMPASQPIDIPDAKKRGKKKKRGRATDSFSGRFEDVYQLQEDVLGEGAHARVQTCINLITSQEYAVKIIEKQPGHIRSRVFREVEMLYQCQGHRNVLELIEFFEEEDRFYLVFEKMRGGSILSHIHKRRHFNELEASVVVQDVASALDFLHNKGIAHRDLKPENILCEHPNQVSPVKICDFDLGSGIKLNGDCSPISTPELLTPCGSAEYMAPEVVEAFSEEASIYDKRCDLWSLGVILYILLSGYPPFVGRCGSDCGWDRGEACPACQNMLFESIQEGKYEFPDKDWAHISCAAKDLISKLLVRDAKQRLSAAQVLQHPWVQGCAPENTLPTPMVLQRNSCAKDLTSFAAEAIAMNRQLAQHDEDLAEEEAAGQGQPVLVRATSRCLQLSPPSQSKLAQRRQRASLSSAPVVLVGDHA

| Structure (SMILES) | inhibition [1] [%] | inhibition [2] [%] | inhibition [3] [%] | inhibition [4] [%] | inhibition [5] [%] | inhibition [6] [%] | inhibition [7] [%] | inhibition [8] [%] | inhibition [9] [%] | inhibition [10] [%] | inhibition [11] [%] | inhibition [12] [%] | inhibition [13] [%] | inhibition [14] [%] | inhibition [15] [%] | inhibition [16] [%] | inhibition [17] [%] | inhibition [18] [%] | inhibition [19] [%] | inhibition [20] [%] |
| --- | --- | --- | --- | --- | --- | --- | --- | --- | --- | --- | --- | --- | --- | --- | --- | --- | --- | --- | --- | --- |
| O=C1NC(=O)C(c2ccc(Cl)cc2)=C1Nc1ccc(Cl)c(C(=O)O)c1 | 1.91 | -0.05 | 1.71 | -3.46 | 1.25 | -0.24 | -0.57 | -0.57 | 0.11 | -0.46 | 2.17 | -0.66 | -1.05 | -1.07 | 1.44 | -3.95 | -5.8 | -0.65 | -0.5 | 1.05 |
| CCn1c(-c2nonc2N)nc2cncc(C(=O)N3CC[C@H](N)C3)c21 | 4.57 | 2.19 | 4.51 | 14.8 | 60.6 | 3.74 | 9.55 | 2.07 | 10.8 | 1.6 | 7.14 | 0.29 | 22.9 | 6.12 | 6.32 | 6.67 | 5.58 | 74.1 | 94.2 | 9.73 |
| NC(=O)c1cccc(Nc2nccc(Nc3cccc4[nH]ncc34)n2)c1 | 11.9 | 1.34 | 11.8 | -1.78 | 8.97 | 0.69 | 25.3 | 0.64 | 23.7 | 0.92 | 10.3 | 0.03 | 1.81 | 0.63 | 12.6 | -5.45 | -1.62 | 0.6 | 1.43 | 0.4 |
| O=C1Nc2ccc(C(=O)c3ccco3)cc2C1=Cc1cc(Cl)c(O)c(Cl)c1 | 8.65 | 1.71 | 6.69 | 4.89 | 17.8 | 4.13 | 11.5 | 6.52 | 34.7 | 2.14 | 8.29 | -0.44 | -0.13 | 2.98 | 9.29 | 3.61 | 2.94 | 3.39 | 31.8 | 2.1 |
| COc1ccc2cc(-c3c(-c4ccncc4)nc(-c4ccc([S+](C)[O-])cc4)n3C)ccc2c1 (stereo not drawn) | 0.76 | 1.4 | 1.07 | 2.76 | 6.5 | 2.19 | 3.02 | 0.53 | 0.5 | 0.3 | 2.02 | 0.01 | -1.68 | 2.27 | – | 4.08 | 1.1 | -0.22 | 0.54 | -0.02 |
| NCc1ccc(-c2nc(-c3ccc(Cl)c(O)c3)c(-c3ccncc3)[nH]2)cc1 | 5.09 | 0.06 | 2.57 | 0.75 | -1.02 | -2.18 | 6.58 | 1.14 | 4.8 | -0.38 | 2.58 | 0.34 | -0.1 | 0.14 | 3.18 | 0.02 | -1.08 | 1.18 | 0.18 | -0.05 |
| O=C(Nc1n[nH]c2nc(-c3ccco3)c(Br)cc12)C1CC1 | -5.02 | 1.46 | 2.43 | 2.96 | 7.3 | 3.3 | 13.9 | 1.26 | 1.34 | -0.08 | 2.09 | 0.09 | -1.87 | 1.65 | 2.36 | 4.24 | 1.34 | -0.5 | 0.54 | -0.2 |
| CCCN1CCC=C(c2ccc(Nc3nc(Nc4ccccc4C(N)=O)c4cc[nH]c4n3)c(C)c2)C1 | 20.8 | 3.18 | 13.7 | 10 | 44.7 | 2.32 | 3.91 | 1.78 | 7.47 | 1.68 | 14.6 | -1.89 | -1.19 | -1.86 | 48.2 | 7.18 | 16.4 | 2.16 | 7.46 | 0.34 |
| COc1cc2c(cc1Nc1nc(N3CCc4ccccc43)c3cc[nH]c3n1)N(C(=O)CN(C)C)CC2 | 6.25 | 0.37 | 1.93 | 1.9 | 2.27 | 1.09 | 5.08 | 0.08 | 7.67 | 1.14 | 0.39 | 1.45 | -0.16 | – | 3.14 | 3.23 | 0.08 | 0.66 | -0.15 | -0.35 |
| COc1ccc(COc2ccc(Cc3cnc(N)nc3N)cc2OC)cc1 | 2.06 | 2.83 | 1.47 | 0.82 | -1.43 | 10.8 | 0.82 | 3.14 | 0.25 | 1.26 | 3.13 | 1.77 | 0.54 | -0.96 | 1.56 | 1.58 | -1.66 | 1.34 | 0.49 | 2.71 |
| COc1ccccc1Nc1ncc(-c2ccccc2)o1 | 4.87 | 2.98 | 4.33 | 4.62 | 8.09 | 4.22 | 5.88 | 1.93 | 7.25 | 0.41 | 3.48 | -0.06 | 1.05 | 8.92 | 13.1 | 5.65 | 5.8 | 0.63 | 1.55 | 0.78 |
| N#Cc1c(NC(=O)c2cccc3ccccc23)sc2c1CCCC2 | 0.94 | 2.49 | 1.96 | 4.2 | 7.39 | 1.49 | 4.73 | 1.09 | 1.55 | 0.64 | 1.22 | -0.47 | -1.11 | 8.32 | 5.08 | 2.74 | 1.46 | 0.51 | 0.27 | -0.34 |
| O=C1NC(=O)C(c2ccccc2Cl)=C1Nc1cccc(O)c1 | 13.6 | 0.9 | 8.27 | 1.6 | 4.56 | 0.62 | 2.78 | 0.71 | 0.58 | 1.47 | 8.31 | 0.42 | -0.94 | 1.1 | 1.82 | 3.35 | 0.71 | 1.24 | 1.62 | -0.21 |
| Nc1nc(-c2ccc3c(c2)C(=Cc2cc(Br)c(O)c(Br)c2)C(=O)N3)cs1 | -2.49 | 0.78 | 1.73 | 0.07 | 5.36 | -1.04 | 7.91 | 0.49 | 10.6 | 0 | 0.67 | -0.9 | -1.85 | 3.78 | 5.21 | -3.21 | -2.57 | 3.74 | 25.6 | 10.8 |
